ALOX15 inhib: 15-hLO (ALOX15) enzyme inhibition | P16050 | purified 15hLO-1, xylenol orange hydroperoxide absorbance | Potency, µM (series often up to 57.1 µM), most hits filed as inhibitors | hit rate 1.4% among 74,000; also: nearly all actives have a fitted effect of over 55% in size
Target sequence (P16050 whole entry, looked up): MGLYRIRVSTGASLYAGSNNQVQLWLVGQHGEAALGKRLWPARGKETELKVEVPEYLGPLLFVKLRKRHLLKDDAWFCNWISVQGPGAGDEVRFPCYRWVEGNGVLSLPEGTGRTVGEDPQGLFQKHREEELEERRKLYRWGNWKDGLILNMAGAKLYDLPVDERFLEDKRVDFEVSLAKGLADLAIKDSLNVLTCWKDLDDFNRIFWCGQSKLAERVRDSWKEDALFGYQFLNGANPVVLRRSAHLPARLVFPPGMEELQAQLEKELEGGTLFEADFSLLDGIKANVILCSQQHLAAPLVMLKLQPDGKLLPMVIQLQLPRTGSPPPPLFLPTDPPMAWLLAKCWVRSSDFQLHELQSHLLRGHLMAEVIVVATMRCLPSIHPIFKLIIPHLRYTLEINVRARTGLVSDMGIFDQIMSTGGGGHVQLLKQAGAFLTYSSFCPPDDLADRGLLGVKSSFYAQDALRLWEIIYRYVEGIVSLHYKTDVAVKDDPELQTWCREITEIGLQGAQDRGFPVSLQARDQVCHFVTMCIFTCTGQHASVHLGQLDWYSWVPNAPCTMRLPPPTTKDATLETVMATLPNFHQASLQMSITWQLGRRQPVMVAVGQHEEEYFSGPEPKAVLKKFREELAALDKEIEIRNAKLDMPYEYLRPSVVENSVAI
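Purified human 15hLO-1 (40 nM final) in 25 mM Hepes pH 7.5, 0.01% Triton X-100 was preincubated with compound 15 min at room temperature, then reacted 6 min with 50 uM arachidonic acid; hydroperoxide detected by Fe-XO, 573/405 nm absorbance ratio.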
Tau filament bind: binds recombinant human tau filaments | P10636 | recombinant tau filaments, thioflavin S fluorescence, 15 h; filaments grown with octadecylsulfate alongside compound | Potency, µM (series often up to 57.1 µM) | hit rate 2% among 71,000 | AID 596;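 also: actives lower thioflavin S fluorescence by blocking filaments or displacing dye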
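His-tagged recombinant human tau (exons 2, 3, 10; 1 uM final) fibrillized with 30 uM sodium octadecylsulfate, 15 h at 37 C, in pH 7.4 HEPES buffer with 10 uM thioflavine S and 5 mM DTT. Reduced ThS fluorescence (450/510 nm) marks activity.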
BRCT PPI green: blocks human BRCA1 BRCT binding to phosphopeptide, green readout; BRCA1 BRCT-phosphopeptide binding, green fluorescence polarization; P38398; hit rate 0.05% among 75,000; Potency, µM (titrated, usually from 76.9 µM), actives largely listed as inhibitors
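Compounds were incubated for 12 min at room temperature with a complex of 100 nM fluorescein-tagged pBACH1 decapeptide and 250 nM His-tagged BRCT protein. Buffer was phosphate pH 7.3 with EDTA, DTT and Tween 20. Disruption of binding lowers the polarization signal.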
BRCT PPI red: inhibitors of human BRCA1 BRCT-phosphoprotein interaction (red fluorophore); Potency, µM (top dose mostly 76.9 µM), actives largely listed as inhibitors; hit rate 0.03% among 75,000; BRCT-phosphopeptide binding, red fluorescence polarization; P38398; AID 892
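Rhodamine-labelled pBACH1 10-mer (100 nM) bound to BRCT domain (100 nM) at pH 7.3; compounds incubated 12 min room temperature, polarization read. Free peptide defines full inhibition; unlabelled decapeptide titrated as control.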
TsaE inh: displaces an ADP probe from E. coli YjeE (TsaE); hit rate 0.05% among 71,000; Potency, µM; purified YjeE enzyme, qHTS inhibition assay; P0AF67
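Purified YjeE (10 uM) with BODIPY Texas Red-labeled ADP probe (2 uM); compounds pin-transferred, 15 min at room temperature. Binding inhibition read as decreased fluorescence polarization; ADP titration as control.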
DNA Pol III inh: inhibitors of bacterial DNA polymerase III holoenzyme. reconstituted DNA polymerase III holoenzyme replication, biochemical. Potency, µM (titrated, usually from 57.1 µM). hit rate 0.25% among 71,000
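Reconstituted *E. coli* holoenzyme (0.35 nM Pol III, 1 nM beta, 154 nM SSB, 2 nM primase) was preincubated with compound for 15 min at RT. Synthesis on 1.4 nM ssM13Gori ran 35 min, then was stopped with PicoGreen/EDTA and read as dsDNA fluorescence.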
Numbers stand for hits; . = inactive; ? = inconclusive; / = no result given; ! = not active in a repeat; [ ] = another dose, or the depositor's remark. Only some compounds are listed: those with a hit (about 3.1% of all), similar ones and a draw of the others. Calls follow the shape of the dose curve; as a rule, active = well fitted curve in the direction sought with a large enough effect; inconclusive = small, poorly fitted or top-dose-only effect, or another doubt; inactive = no such curve, though single readings can be large; an effect the other way counts as inactive or inconclusive.

SMILES	ALOX15 inhib	Tau filament bind	BRCT PPI green	BRCT PPI red	TsaE inh	DNA Pol III inh
CCCCC[C@H](O)c1cccc(OCc2ccc3ccccc3n2)c1	.	.	.	.	.	.
CC1(C)OCC(CSC2=C(SCC3COC(C)(C)O3)C(=O)c3ncccc3C2=O)O1 (stereo not drawn)	?	16µM	.	.	?	.
COC(=O)N1CCC2(CC1)CN(C(=O)Nc1cccc(F)c1)C2	.	.	.	.	.	.
O=C(O)[C@H]([C@H]1NCCS1)N1Cc2ccccc2C1	.[11.4 µM]	.[11.4 µM]	.[15.4 µM]	.[15.4 µM]	.	.[11.4 µM]
COc1ccc(/C=N/NC(=O)c2cc(-c3ccc(Cl)cc3)n[nH]2)cc1OC	.	/	.	.	/	/
CCOC(=O)N1CCC(n2c(SCC(=O)NCc3ccccc3)nc3ccccc3c2=O)CC1	.	.	.	.	.	.
COCCOC(=O)C(C#N)c1nc2ccccc2nc1N1CCCC1 (stereo not drawn)	.	16µM	.	.	.	.
COc1ccc(OC)c(NC(=O)C2CCC(CNc3c(N4CCC(C)CC4)c(=O)c3=O)CC2)c1 (stereo not drawn)	.	3.2µM	.	.	.	.
Cc1nnc(C)n1N1C(=O)c2cccc3cccc(c23)C1=O	.	/	.	.	/	/
O=C(Nc1cccc(C(=O)Nc2ccc(S(=O)(=O)O)c3cc(S(=O)(=O)O)cc(S(=O)(=O)O)c23)c1)Nc1cccc(C(=O)Nc2ccc(S(=O)(=O)O)c3cc(S(=O)(=O)O)cc(S(=O)(=O)O)c23)c1	.	.	.	.	.	13µM
Cn1c(=O)c(-c2cc(F)cc(F)c2)nc2cnc(Oc3ccccc3)nc21	.	13µM	.	.	.	.
NS(=O)(=O)c1ccc(Nc2nc(-c3ccc(O)cc3)cs2)cc1	25µM	.	.	.	.	.
Cc1ccc(C)c(C(=O)c2c(C)nc3sccn23)c1	16µM	.	.	.	.	.
COc1cccc2c1C(=O)c1c(O)c3c(c(O)c1C2=O)C[C@](O)(C(C)=O)C[C@H]3O[C@@H]1C[C@H](N)[C@H](O)[C@H](C)O1	.	1.6µM	.	?	.	2µM
CC(=O)O[C@H]1CC[C@@]2(C)[C@@H](CC[C@@]3(C)[C@H]2C(=O)C=C2[C@H]4C[C@](C)(C(=O)OCCN5CCCCC5)CC[C@]4(C)CC[C@@]23C)C1(C)C	/	.	/	/	.	.
N#CC(=NCCO)C1=C(O)c2ccccc2C1=O	.[11.4 µM]	.[11.4 µM]	.[15.4 µM]	.[15.4 µM]	.	.[11.4 µM]
COC(=O)[C@H](C)NC(=O)[C@@H](C)CO	.[11.4 µM]	/	.[15.4 µM]	.[15.4 µM]	/	/
O=C(NC1CCCCC1)c1cnn2c(C(F)(F)F)cc(-c3ccco3)nc12	25µM	10µM	.	.	.	.
N#Cc1cc2c(nc1SCc1cccnc1)CCCC2	16µM	.	.	.	.	.
Cn1c(=O)c(-c2cc(F)cc(F)c2)nc2cnc(Nc3ccccc3)nc21	.	6.3µM	.	.	.	.
Nc1ncnc2c1ncn2[C@@H]1O[C@@H](COP(=O)(O)OP(=O)(O)OP(=O)(O)OP(=O)(O)OC[C@@H]2O[C@@H](n3cnc4c(N)ncnc43)[C@@H](O)[C@H]2O)[C@H](O)[C@@H]1O	.	.	.	.	50µM	.
COc1ccc(NC(=O)Nc2ccc3c(c2)N(C)C(=O)CS3)cc1OC	.	20µM	.	.	.	.
N[C@H](CCCP(=O)(O)O)C(=O)O	.	.	.	.	.	.
COc1ccc2[nH]cc(CCNc3ccnc(-c4cccc(NS(C)(=O)=O)c4)n3)c2c1	20µM	.	.	.	.	.
O=C(Nc1c(F)cc(F)cc1Br)c1ccco1	.	16µM	.	.	.	.
SMILES	ALOX15 inhib	Tau filament bind	BRCT PPI green	BRCT PPI red	TsaE inh	DNA Pol III inh
Cc1cc(N)ccc1-n1c(C)ccc1C	?	25µM	.	.	.	.
Cc1c(C(=O)NCCC2=CCCCC2)oc2ccc(S(=O)(=O)N3CCOCC3)cc12	16µM	.	.	.	.	.
COc1ccc(C(=O)CSc2nnc(-c3ccc(S(=O)(=O)N4CCOCC4)cc3)o2)cc1	.	.	.	.	.	.
O=c1oc2ccccc2cc1-c1nc2ccccc2o1	.	.	.	.	.	.
Cc1nc2cc(NC(=O)Nc3ccc(N4CCOCC4)cc3)ccc2n1C	.	25µM	.	.	.	.
COC(=O)[C@@]1(Cc2ccc(OC)cc2)[C@H]2c3cc(C(=O)N4CCCC4)n(CCF)c3C[C@H]2CN1C(=O)c1ccccc1	/	.	.	.	.	.
CCOC(=O)N1CCN(C(=O)Cn2ncc3ccccc32)CC1	.	.	.	.	.	25µM
O=C(Cc1coc2cc3c(cc12)CCC3)OCc1cc(=O)n2c(n1)sc1ccccc12	20µM	.	.	.	.	.
NC1(C(=O)O)C[C@H](C(=O)O)[C@H](C(=O)O)C1 (stereo partly drawn)	.	?	.	.	.	.
Cc1cccc(CNc2nc(-c3ccoc3)nc3ccccc23)c1	.	16µM	.	.	.	.
COc1ccc(NC(=O)N2CC3(CCN(C(=O)c4ccncc4)CC3)C2)cc1	.	.	.	.	.	.
CC(C)[C@H](O)C1=CCCCC1=O	.[11.4 µM]	/	.[15.4 µM]	.[15.4 µM]	/	/
Cc1ccc2[nH]c(=O)c(-c3nc4cc(C)ccn4c3NCc3ccco3)cc2c1	.	16µM	.	.	.	.
COC(=O)C1=C(C)Nc2ccc(C)cc2S1	10µM	20µM	.	.	.	.
CO[C@H]1C=CO[C@]2(C)Oc3c(C)c(O)c4c(O)c(c5c(c4c3C2=O)NC2(CCN(CC(C)C)CC2)N=5)=NC(=O)C(C)=CC=C[C@@H](C)[C@@H](O)[C@@H](C)[C@@H](O)[C@@H](C)[C@@H](OC(C)=O)[C@@H]1C	.	1.6µM	.	.	.	.
Cc1cc(C)n(-c2ccc(C(=O)OCC(=O)c3ccc(Br)s3)cc2)n1	.	13µM	.	.	.	.
C[C@]12CCC3c4ccc(O)cc4CCC3C1CCC2OC(=O)CCC1CCCC1 (stereo partly drawn)	.	/	.[3.08 µM]	.	/	/
Cc1nn(Cc2ccccc2)c(C)c1C(=O)Nc1ccc(N2CCOCC2)cc1	.	.	.	.	.	.
CCN(CC)c1ccc(N)cc1	.	13µM	.	.	.	.
C[C@H]1[C@H](C)CC[C@@]2(C(=O)O)CC[C@]3(C)C(=CC[C@H]4[C@@]5(C)C[C@@H](O)[C@H](O)[C@@](C)(CO)[C@@H]5CC[C@@]43C)[C@@H]12	/	.	/	/	.	.
Nc1cc(C(=O)c2cccs2)ccc1Cl	.	16µM	.	.	.	.
O=[N+]([O-])c1cccc2cn[nH]c12	.	?	.	.	.	.
COCCn1c(=O)cnc2cnc(Nc3cccc(OC)c3)nc21	.	.	.	.	.	.
Cc1ccc(C(=O)CSC2=NC(N)=C(C#N)C3(CCCCC3)C2C(N)=O)cc1 (stereo not drawn)	?	3.2µM	.	.	.	.[11.4 µM]
Cc1cc(OCCNCCO)cc(C)c1Cl	.	/	.	.	/	/
